# KB-3-1 tox: KB-3-1 parental cell cytotoxicity; KB-3-1 viability, CellTiter-Glo ATP luminescence, 72 h; Potency, µM (titrated, usually from 46.1 µM), usual class: cytotoxic; 400,000 compounds, 1.4% hits; AID 1347075; note: % is set by controls: 0 for no effect and ±100 for the full control effect; nearly all actives have a fitted effect of over 60% in size
#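 KB-3-1 cells, DMEM (no phenol red) + 10% FBS; compound by pin transfer, 72 h, 37 °C. Readout: CellTiter-Glo luminescence after 10 min. Data normalized, curve-fitted.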
# HT1080 IDH1KD tx: HT-1080 IDH1 knockdown cell toxicity (counter line). HT-1080 IDH1 knockdown viability, ATP luminescence, 48 h. Potency, µM (top dose mostly 46.1 µM), for the others: top-dose activity, negative = toxicity, most hits filed as cytotoxic. 360,000 compounds, 2% hits. AID 686971;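 note: 0% = DMSO wells and -100% = cell-free medium wells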
#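 HT-1080-IDH1KD cells (IDH1 knocked down), 750/well in RPMI with 5% FBS, treated with compound 48 h at 37 degrees C. Viability by CellTiter-Glo luminescence, normalised to DMSO and no-cell wells; concentration-response curves classed.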
# KB-V1 MDR tox: kills drug-selected multidrug resistant KB-V1 cells. KB-V1 MDR cells viability, CellTiter-Glo, 72 h. Potency, µM (titrated, usually from 46.1 µM), usual class: cytotoxic. 400,000 compounds, 3.4% hits; note: % is set by controls: 0 for no effect and ±100 for the full control effect; nearly all actives have a fitted effect of over 60% in size
#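 KB-V1 MDR subline cells in DMEM (phenol-red free, 10% FBS) exposed to compounds in qHTS concentration series for 72 h at 37 degrees C. Viability read by CellTiter-Glo luminescence; concentration-effect curves fitted after normalization and correction.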
# SW480 rerep: DNA re-replication induction in SW480 cells. SW480 DNA re-replication, Hoechst DNA content imaging, 48 h. Potency, µM (titrated, usually from 46.1 µM), inactives show at the highest dose re-replication activation, usual class: activators. 340,000 compounds, 1.8% hits. AID 624297; note: % of control where 0% means no effect; nearly all actives have a fitted effect of over 55% in size
#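 250 cells/well; 23 nL cpd via pin tool; 48 hr, 37 C, 5% CO2; Hoechst 40 min; imager read of total nuclear intensity, ex 405/em 500-530 nm.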
# MCF10A rerep: inducers of DNA re-replication in MCF 10A breast cells; MCF 10A DNA re-replication, Hoechst nuclear intensity, 48 h; 350,000 compounds, 2.9% hits; AID 624296; Potency, µM (series often up to 46.1 µM), for the others: at the top dose activity, positive = re-replication, actives largely listed as activators; note: % of control where 0% means no effect; nearly all actives have a fitted effect of over 50% in size
# HT1080NT lethal: kills 2HG-producing HT-1080-NT fibrosarcoma cells | AID 686970 | 360,000 compounds, 1.6% hits | Potency, µM (top dose mostly 46.1 µM), for inactives: at the top dose activity, negative = less viability, actives largely listed as cytotoxic | HT-1080-NT fibrosarcoma viability, CellTiter-Glo ATP luminescence, 48 h;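 note: NT is the 2HG producing partner of a matched IDH1 knockdown line; 0% = DMSO-treated cells and -100% = media-only wells without cells; nearly all actives have a fitted effect of over 55% in size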
#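 750 cells/well, RPMI + 5% FBS; 2 h settle, compound pin-transfer, 48 h at 37 degrees C. CellTiter-Glo 10 min RT, luminescence. Normalized to DMSO and media-only wells.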
# * = called active by the depositor; i = inactive; ? = inconclusive; . = not tested or not shown; ! = a repeat was not active; [ ] = dose if it differs, or a comment. Compounds with a hit are over-represented: about 8% of the library has one in this group of screens. Calls come from the whole dose curve; as a rule, active = well fitted curve in the direction sought with a large enough effect; inconclusive = small, poorly fitted or top-dose-only effect, or another doubt; inactive = no such curve, though single readings can be large; an effect the other way counts as inactive or inconclusive. Potency is the fitted concentration of half-maximal effect.
SMILES,KB-3-1 tox,HT1080 IDH1KD tx,KB-V1 MDR tox,SW480 rerep,MCF10A rerep,HT1080NT lethal
Cc1ccccc1NC(=O)c1nc(S(=O)(=O)Cc2ccccc2F)ncc1Cl,?,.,i,.,.,.
Nc1nonc1-c1nc2ccccc2n1CC(=O)Nc1ccccc1,?,?,?,12µM*,10%,?
CCOC(=O)c1ccc(NC(=O)N2CCN(Cc3cccc(F)c3)CC2)cc1,i,?,18µM*,2%,?,-28%
COC(=O)c1cc2oc(C)cc2n1Cc1cccc(Cl)c1,i,.,i,.,.,.
Cc1cccc(C)c1NC(=S)N=Nc1c(O)n(C)c2ccc(S(=O)(=O)N3CCOCC3)cc12,?,1%,3.7µM*,2%,?,8%
Cc1ccc(OCCNCc2ccccc2)c(C)c1,i,-6%,?,?,12%,-13%
Cc1cc(N2CCN(C)CC2)nc2ccc(NC(=S)N3CCN(c4cccc(Cl)c4)CC3)cc12,i,-9%,i,9.2µM*,7.3µM*,-1%
CCOC(=O)C1=C(N)Oc2ccc3ccccc3c2C1c1ccc(O)cc1 (stereo not drawn),i,-17%,i,1%,18µM*,-6%
CCCc1c(-c2cccc(Cl)c2)ncn1Cc1cccc(-c2ccccc2)c1,?,23µM*,21µM*,.,.,?
O=C(Cn1cnc2c(OCc3ccccc3)ncnc21)NCc1ccccc1,i,?,i,15µM*,?,?
CCCCCOc1ccc(/C=C/C(=O)Nc2sc(C(C)=O)c(C)c2C(=O)OCC)cc1OC,i,.,?,.,.,.
Cc1cc(C)cc(SCc2noc(C(=O)NCCN(C)C)c2C(=O)NCCN(C)C)c1,?,?,i,?,3%,18µM*
COC(=O)Nc1nc2ccc(SC(C)C)cc2[nH]1,1.5µM*,1.3µM*,1µM*,0.82µM*,1.6µM*,?
C/C(=N\Nc1nc2ccccc2c(=O)n1O)c1ccco1,21µM*,-26%,15µM*,7%,1%,-3%
COc1cc(-c2ccc3ncnc(NCCc4cnc[nH]4)c3c2)cc(OC)c1OC,i,.,i,.,.,.
CCc1nc2n[nH]c(N)c2c2c1CCCC2,i,-3%,i,-1%,3%,-1%
CCSc1nnc(-c2c[nH]c3ccccc23)o1,i,0%,i,-6%,-1%,-19%
CN(C)c1ccc(C=Nc2ccc(/C=C3\C=Cc4ccccc43)cc2)cc1,i,.,i,.,.,.
Cc1ccc(-c2nnc(SCC(=O)Nc3sc(C)c(C)c3C#N)n2C)cc1,i,13%,i,4%,-11%,6%
COc1cc(-c2c(CCO)sc3ccccc23)cc(OC)c1OC,?,?,21µM*,.,.,?
CCOc1ccc(N2CC(C(=O)Nc3ccc4c(c3)OCCO4)CC2=O)cc1 (stereo not drawn),5.2µM*,1%,i,-2%,0%,-5%
Cc1cc(C)nc(N2CCCC(C(=O)Nc3ccc4c(c3)OCCO4)C2)n1 (stereo not drawn),i,?,7.3µM*,0%,7%,?
Clc1cc(Cl)c(OCC#CI)cc1Cl,.,.,.,?,21µM*,.
C#C[C@@]1(O)CC[C@@H]2[C@H]3CCC4=C/C(=N\O)CC[C@H]4[C@@H]3CC[C@]21CC,.,.,.,18%,?,.
CN(C)CCNc1ccc2nnn3c4ccc(O)cc4c(=O)c1c23,7.3µM*,21µM*,?,9%,7%,23µM*
SMILES,KB-3-1 tox,HT1080 IDH1KD tx,KB-V1 MDR tox,SW480 rerep,MCF10A rerep,HT1080NT lethal
Cc1nc2ccccn2c1C(=O)/C=C/c1ccc(F)cc1,16µM*,-1%,16µM*,?,?,-25%
CCCOc1ccc(C(=O)NCC(c2cccs2)N(C)C)cc1 (stereo not drawn),i,-8%,i,0%,1%,-3%
CCOC(=O)c1ccc(N(C(=O)c2ccccc2)c2ccccc2)cc1,i,.,i,.,.,.
COCCNC(=O)c1cc2c(=O)n(C)c3ccccc3c2n1C,i,13%,?,2%,1%,10%
CC(=O)c1ccc(NS(=O)(=O)c2cc3c(cc2C)N(C)CCO3)cc1,i,16µM*,i,0%,0%,?
C=C(C)c1cccc(C(C)(C)NC(=O)Nc2cc(C)ccn2)c1,?,-13%,16µM*,18%,7%,-5%
Cc1nn(Cc2cccc(C(=O)NC34CC5CC(CC(C5)C3)C4)c2)c(C)c1Br,i,?,?,7%,9.2µM*,?
COc1cc(S(=O)(=O)n2ccnc2C(C)C)ccc1Br,i,.,i,.,.,.
COc1ccc(/C=C(\C#N)c2nc3ccc(C)cc3[nH]2)cc1Oc1ccc(C(F)(F)F)cc1[N+](=O)[O-],i,3%,?,?,23µM*,6%

# Screening data as filed in PubChem.
